# Records with an inconclusive call do not appear. Values without a mark were called inactive. Calls follow the shape of the dose curve; as a rule, active = well fitted inhibition curve with a large enough effect; inconclusive = small, poorly fitted or top-dose-only effect, or effect the other way; inactive = flat fitted curve, though single readings scatter.
# Biological target: ATP-dependent 6-phosphofructokinase (Trypanosoma brucei brucei) (UniProt O15648)
# Test: qHTS Assay to Find Inhibitors of T. brucei phosphofructokinase: hit validation (AID 492961)
# Conditions: T. brucei PFK, ADP-Glo luminescence; series mostly up to 51.4 µM; activity change, negative = inhibition: at the top concentration
# Procedure, shortened: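 Luminescence from ADP-Glo reports ADP generated as T. brucei PFK (1.25 nM) phosphorylates 0.5 mM fructose-6-phosphate using 0.1 mM ATP. Reactions ran 45 min at room temperature, pH 8.0.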
# % is scaled to controls: 0 for no effect and ±100 for the full control effect.
# Chain of ATP-dependent 6-phosphofructokinase (Trypanosoma brucei brucei) (O15648 whole entry, looked up): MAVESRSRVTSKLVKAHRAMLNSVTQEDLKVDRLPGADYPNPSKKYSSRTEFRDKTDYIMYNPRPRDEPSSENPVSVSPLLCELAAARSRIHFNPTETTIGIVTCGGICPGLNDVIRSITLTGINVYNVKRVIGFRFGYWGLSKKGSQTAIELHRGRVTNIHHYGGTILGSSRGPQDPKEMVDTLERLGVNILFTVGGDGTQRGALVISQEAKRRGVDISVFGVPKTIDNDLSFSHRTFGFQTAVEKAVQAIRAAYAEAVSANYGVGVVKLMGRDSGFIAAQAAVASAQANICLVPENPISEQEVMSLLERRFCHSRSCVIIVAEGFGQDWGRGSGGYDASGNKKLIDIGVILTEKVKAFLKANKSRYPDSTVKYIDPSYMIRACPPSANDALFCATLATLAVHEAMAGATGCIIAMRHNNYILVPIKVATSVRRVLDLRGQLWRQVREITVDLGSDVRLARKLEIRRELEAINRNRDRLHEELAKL
row,Structure (SMILES),"activity change, negative = inhibition [%]"
1,C(=C\c1ccncc1)/c1ccccc1,-12.5
2,CCN(CC)CCCC(C)Nc1cc(/C=C/c2ccccc2Cl)nc2cc(Cl)ccc12 (centres undefined),3.57
3,CN1CCC(OC(=O)C(Oc2ccc(Cl)cc2)Oc2ccc(Cl)cc2)CC1,6.05
4,OC[C@H]1O[C@@](CO)(O[C@H]2O[C@H](CO)[C@@H](O)[C@H](O)[C@H]2O)[C@@H](O)[C@@H]1O,-5.18
5,CO,-12
6,COc1ccc(/C=N/NC(=O)c2ccncc2)c(C(=O)O)c1OC,-4.08
7,CC1CC(O)CC(C)(C)C1 (centres undefined),0
8,CC1=CC(=O)NS(=O)(=O)O1,0
9,CC(C)C1=CC2=CC[C@@H]3[C@](C)(CCC[C@@]3(C)C(=O)O)[C@H]2CC1,-1.23
10,O=c1n(CC2CO2)c(=O)n(CC2CO2)c(=O)n1CC1CO1 (centres undefined),-8.88
11,O=C(NNCNNC(=O)c1ccncc1)c1ccncc1,-9.65
12,C[C@]12CCC(=O)C[C@@H]1CC[C@@H]1[C@@H]2CC[C@]2(C)C=CC[C@@H]12,10.3
13,CC(=O)c1ccc2c(c1)N(CCCN1CCN(CCO)CC1)c1ccccc1S2,-6.7
14,CCCc1nc(C(C)(C)O)c(C(=O)OCc2oc(=O)oc2C)n1Cc1ccc(-c2ccccc2-c2nn[nH]n2)cc1,8.56
15,Cn1c(=O)c2c(ncn2CCOC(=O)C(C)(C)Oc2ccc(Cl)cc2)n(C)c1=O,-8.16
16,CCCCO,12.4
17,CC(=O)NCCCS(=O)(=O)O,1.78
18,CC/C(=C(/CC)c1ccc(OP(=O)(O)O)cc1)c1ccc(OP(=O)(O)O)cc1,0.82
19,C[N+]1(C)[C@@H]2CC(OC(=O)C(O)(c3cccs3)c3cccs3)C[C@H]1[C@@H]1O[C@@H]12 (some centres undefined),-3.58

# Reference: PubChem BioAssay (NCATS)
